These results are taken from ChEMBL document CHEMBL5724796, “Tm Shift (DSF) assay results for EUbOPEN Chemogenomics Library” (2024).

Non-standard residues stand in square brackets, D forms with d. Residues, ends and D or L forms follow the SMILES beside them. *: point of attachment. Benzoyl(4-OPh) = O=C(c1ccc(Oc2ccccc2)cc1)*; Lys(Et2) = CCN(CC)CCCC[C@H](N)C(=O)O; d(aIle) = CC[C@H](C)[C@@H](N)C(=O)O; Gly(cPent) = N[C@H](C(=O)O)C1CCCC1; NH(propargyl) = C#CCN*

What all share (conditions): Compound concentration 20.0 uM
For assay [1], the target named is Tyrosine-protein kinase ABL1 (Homo sapiens) (UniProt P00519).
Assay [2] deals with Bromodomain-containing protein 4 (Homo sapiens) (UniProt O60885).
Assay [3] deals with Cyclin-dependent kinase 2 (Homo sapiens) (UniProt P24941).
Assay [4] has as its target Casein kinase I isoform delta (Homo sapiens) (UniProt P48730).
Assay [5] has as its target Glycogen synthase kinase-3 beta (Homo sapiens) (UniProt P49841).
The target in assay [6] is Mitogen-activated protein kinase 1 (Homo sapiens) (UniProt P28482).
In assay [7] the target is T1, Aurora kinase A (Homo sapiens) (UniProt O14965).
T1 sequence (whole entry): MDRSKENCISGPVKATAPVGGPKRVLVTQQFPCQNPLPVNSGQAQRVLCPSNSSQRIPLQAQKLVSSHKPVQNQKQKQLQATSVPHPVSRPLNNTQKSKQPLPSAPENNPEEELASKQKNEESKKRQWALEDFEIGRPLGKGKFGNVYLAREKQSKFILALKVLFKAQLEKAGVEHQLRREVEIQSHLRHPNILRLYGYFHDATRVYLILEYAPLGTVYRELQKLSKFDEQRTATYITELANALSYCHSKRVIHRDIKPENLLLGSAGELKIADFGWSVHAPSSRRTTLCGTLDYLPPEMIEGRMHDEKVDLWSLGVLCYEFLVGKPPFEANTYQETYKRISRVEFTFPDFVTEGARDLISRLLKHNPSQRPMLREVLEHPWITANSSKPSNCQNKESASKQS

The target in assay [8] is T2, Transcription intermediary factor 1-alpha (Homo sapiens) (UniProt O15164).
T2 sequence (whole entry): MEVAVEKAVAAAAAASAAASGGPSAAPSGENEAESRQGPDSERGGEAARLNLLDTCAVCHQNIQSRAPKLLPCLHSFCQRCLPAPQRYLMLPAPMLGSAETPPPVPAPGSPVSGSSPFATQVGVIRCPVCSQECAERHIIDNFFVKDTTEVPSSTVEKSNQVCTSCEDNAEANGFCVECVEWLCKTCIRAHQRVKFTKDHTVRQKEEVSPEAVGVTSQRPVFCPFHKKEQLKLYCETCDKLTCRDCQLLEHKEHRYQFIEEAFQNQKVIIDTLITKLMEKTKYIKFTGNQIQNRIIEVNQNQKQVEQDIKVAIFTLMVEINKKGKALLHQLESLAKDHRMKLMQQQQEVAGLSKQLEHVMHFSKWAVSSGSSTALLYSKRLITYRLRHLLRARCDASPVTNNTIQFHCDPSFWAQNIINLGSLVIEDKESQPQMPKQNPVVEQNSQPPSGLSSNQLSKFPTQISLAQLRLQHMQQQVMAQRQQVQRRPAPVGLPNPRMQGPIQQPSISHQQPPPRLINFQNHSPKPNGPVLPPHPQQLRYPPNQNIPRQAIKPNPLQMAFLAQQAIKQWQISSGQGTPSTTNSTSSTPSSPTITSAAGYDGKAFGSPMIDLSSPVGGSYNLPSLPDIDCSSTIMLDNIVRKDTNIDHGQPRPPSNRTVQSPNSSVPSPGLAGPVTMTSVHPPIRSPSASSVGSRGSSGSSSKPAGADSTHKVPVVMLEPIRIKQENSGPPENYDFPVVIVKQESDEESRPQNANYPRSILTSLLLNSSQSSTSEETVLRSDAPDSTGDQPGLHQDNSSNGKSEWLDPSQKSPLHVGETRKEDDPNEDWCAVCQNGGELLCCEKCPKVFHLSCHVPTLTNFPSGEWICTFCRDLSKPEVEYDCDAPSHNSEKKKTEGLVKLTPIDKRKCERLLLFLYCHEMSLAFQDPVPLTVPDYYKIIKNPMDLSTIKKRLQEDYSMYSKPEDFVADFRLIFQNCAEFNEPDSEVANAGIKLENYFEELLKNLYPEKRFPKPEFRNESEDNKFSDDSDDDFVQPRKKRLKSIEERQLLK

Chain of Casein kinase I isoform delta (Homo sapiens) (P48730 whole entry, looked up, canonical isoform): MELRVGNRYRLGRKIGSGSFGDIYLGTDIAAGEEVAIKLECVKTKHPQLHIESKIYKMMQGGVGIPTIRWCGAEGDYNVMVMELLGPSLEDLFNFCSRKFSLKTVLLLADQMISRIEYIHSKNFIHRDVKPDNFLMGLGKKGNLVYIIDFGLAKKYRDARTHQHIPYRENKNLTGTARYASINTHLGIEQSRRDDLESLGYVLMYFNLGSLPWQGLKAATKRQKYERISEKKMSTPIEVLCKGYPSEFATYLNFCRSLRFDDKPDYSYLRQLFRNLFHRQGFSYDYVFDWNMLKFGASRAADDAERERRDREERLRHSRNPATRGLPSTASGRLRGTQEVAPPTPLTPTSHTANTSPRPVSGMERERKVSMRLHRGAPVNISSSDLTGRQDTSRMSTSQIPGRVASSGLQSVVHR
Chain of Glycogen synthase kinase-3 beta (Homo sapiens) (P49841 whole entry, looked up): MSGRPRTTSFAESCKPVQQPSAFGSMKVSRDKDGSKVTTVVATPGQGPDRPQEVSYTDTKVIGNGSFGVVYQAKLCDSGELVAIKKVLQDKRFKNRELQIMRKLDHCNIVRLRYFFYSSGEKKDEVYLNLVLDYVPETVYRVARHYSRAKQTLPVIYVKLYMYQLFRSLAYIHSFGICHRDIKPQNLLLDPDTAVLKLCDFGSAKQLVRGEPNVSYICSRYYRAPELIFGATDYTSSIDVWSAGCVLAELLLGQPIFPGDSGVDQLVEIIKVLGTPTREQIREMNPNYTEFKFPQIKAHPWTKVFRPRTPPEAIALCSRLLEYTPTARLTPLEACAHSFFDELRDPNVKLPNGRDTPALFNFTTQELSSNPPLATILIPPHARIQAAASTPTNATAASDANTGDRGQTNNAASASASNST
Chain of Tyrosine-protein kinase ABL1 (Homo sapiens) (P00519 whole entry): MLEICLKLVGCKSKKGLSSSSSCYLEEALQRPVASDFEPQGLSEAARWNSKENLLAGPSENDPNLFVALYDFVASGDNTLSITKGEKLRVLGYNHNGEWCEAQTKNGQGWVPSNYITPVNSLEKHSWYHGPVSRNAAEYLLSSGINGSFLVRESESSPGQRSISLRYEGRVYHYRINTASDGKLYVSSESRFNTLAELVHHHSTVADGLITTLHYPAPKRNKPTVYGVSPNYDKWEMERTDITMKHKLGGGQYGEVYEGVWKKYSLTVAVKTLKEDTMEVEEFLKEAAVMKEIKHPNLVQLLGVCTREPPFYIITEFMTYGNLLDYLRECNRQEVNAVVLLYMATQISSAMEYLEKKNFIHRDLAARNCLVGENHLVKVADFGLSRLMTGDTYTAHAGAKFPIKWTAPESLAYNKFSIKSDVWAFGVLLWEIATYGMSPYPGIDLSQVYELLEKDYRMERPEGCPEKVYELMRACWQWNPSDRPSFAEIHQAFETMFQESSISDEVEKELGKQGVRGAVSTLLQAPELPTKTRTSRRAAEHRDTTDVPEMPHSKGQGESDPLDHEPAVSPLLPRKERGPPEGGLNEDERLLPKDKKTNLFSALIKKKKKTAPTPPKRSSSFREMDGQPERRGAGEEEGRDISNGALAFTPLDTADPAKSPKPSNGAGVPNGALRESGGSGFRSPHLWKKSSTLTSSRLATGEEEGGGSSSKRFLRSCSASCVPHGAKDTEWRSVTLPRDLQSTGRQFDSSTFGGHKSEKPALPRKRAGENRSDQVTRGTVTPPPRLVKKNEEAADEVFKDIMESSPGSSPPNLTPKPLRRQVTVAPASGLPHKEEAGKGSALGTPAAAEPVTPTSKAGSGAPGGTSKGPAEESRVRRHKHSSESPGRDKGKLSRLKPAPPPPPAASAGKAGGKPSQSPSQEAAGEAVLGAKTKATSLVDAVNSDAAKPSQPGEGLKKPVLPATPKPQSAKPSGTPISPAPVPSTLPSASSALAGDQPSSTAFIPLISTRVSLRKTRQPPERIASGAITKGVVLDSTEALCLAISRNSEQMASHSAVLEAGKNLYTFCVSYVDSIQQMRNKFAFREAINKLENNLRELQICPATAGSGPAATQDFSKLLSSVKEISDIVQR
Chain of Mitogen-activated protein kinase 1 (Homo sapiens) (P28482 whole entry): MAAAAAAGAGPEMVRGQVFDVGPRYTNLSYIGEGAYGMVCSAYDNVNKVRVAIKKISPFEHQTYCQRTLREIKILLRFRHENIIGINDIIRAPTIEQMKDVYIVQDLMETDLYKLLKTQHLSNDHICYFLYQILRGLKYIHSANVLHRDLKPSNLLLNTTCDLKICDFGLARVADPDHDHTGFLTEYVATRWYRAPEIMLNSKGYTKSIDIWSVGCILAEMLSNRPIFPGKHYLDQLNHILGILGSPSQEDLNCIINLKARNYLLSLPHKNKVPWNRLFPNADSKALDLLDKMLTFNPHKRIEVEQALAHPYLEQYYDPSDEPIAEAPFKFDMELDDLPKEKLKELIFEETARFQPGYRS

As for `O=C(NNc1ccccn1)c1ccccn1`, the ΔTm – broadly, the change in melting temperature against a reference sample – was 0.12 °C in assay [1]; -1.77 °C in assay [2]; -0.03 °C in assay [3]; -0.33 °C in assay [4]; -0.62 °C in assay [5]; 0.17 °C in assay [6]. In addition, the ΔTm was -0.43 °C in assay [7] and 0.92 °C in assay [8].
Turning to `COc1cc(O)c2c(c1)/C=C\C[C@H](O)[C@H](O)C(=O)/C=C\C[C@H](C)OC2=O`, the ΔTm in assay [1] is 6.88 °C; in assay [2], -0.9 °C; in assay [3], 0 °C; in assay [4], 0.3 °C; in assay [5], 0 °C; in assay [6], 0 °C. In addition, the ΔTm is 0 °C in assay [7] and -0.14 °C in assay [8].
For `O=[N+]([O-])c1cc(O)c(O)c([N+](=O)[O-])c1`, the ΔTm in assay [1] was 0.3 °C; in assay [2], 2.94 °C; in assay [3], 1.19 °C; in assay [4] it was -0.22 °C; in assay [5] it was -0.11 °C; in assay [6], 0.24 °C. Also, the results for the ΔTm in assay [7] and in assay [8] were 0.17 °C and 3.59 °C, respectively.
With `CCCCCn1c(C)c(C(=O)c2cccc3ccccc23)c2ccccc21`, the ΔTm was 0.2 °C in assay [1]; -0.88 °C in assay [2]; 0.76 °C in assay [3]; 0.04 °C in assay [4]; -0.36 °C in assay [5]; 0.95 °C in assay [6]. Further, the values for the ΔTm in assay [7] and in assay [8] were -2.46 °C and 0.22 °C, respectively.
As for `CC(C)n1nc(-c2cc3cc(O)ccc3[nH]2)c2c(N)ncnc21`, the ΔTm amounted to 2.33 °C in assay [2]; 2.02 °C in assay [3]; 5.15 °C in assay [4]; 2 °C in assay [5] (Protein concentration 2.0 uM); 0.14 °C in assay [6]; 3.86 °C in assay [7]. Also, the ΔTm in assay [8] was -0.37 °C.
As for `CC(=O)Nc1ccc(OC[C@](C)(O)C(=O)Nc2ccc([N+](=O)[O-])c(C(F)(F)F)c2)cc1`, the ΔTm in assay [1] is 0.78 °C; in assay [2], -0.77 °C; in assay [3], 0.35 °C; in assay [4], 0.23 °C; in assay [5], 0.71 °C; in assay [6], -0.26 °C. Moreover, the results for the ΔTm in assay [7] and in assay [8] were -0.03 °C and 0.02 °C, respectively.
On to `CN(Cc1cccc(-c2ccncc2)c1)C(=O)Oc1ccc(-c2ccc(C(N)=O)cc2)cc1`, for which the ΔTm in assay [1] is 0.52 °C; in assay [2], 0.54 °C; in assay [3], 0.45 °C; in assay [4] it was -0.05 °C; in assay [5], 0.86 °C; in assay [6] it was 0.04 °C. Also, the ΔTm in assay [7] was -1.82 °C; in assay [8], 0.18 °C.
Take `Cc1sc2c(c1C)C(c1ccc(Cl)cc1)=N[C@@H](CC(=O)OC(C)(C)C)c1nnc(C)n1-2`: the ΔTm in assay [1] was 0.27 °C; in assay [3], 0 °C; in assay [4], 0.21 °C; in assay [5], -0.11 °C; in assay [6], -0.24 °C; in assay [7] it was -0.4 °C. The ΔTm in assay [8] is -1.48 °C.
Regarding `C(=C\c1ccccc1)/CN1CCN(CCOC(c2ccccc2)c2ccccc2)CC1`, the ΔTm in assay [1] was 0.28 °C; in assay [2], -3.78 °C; in assay [3], -0.38 °C; in assay [4], -0.31 °C; in assay [5] it was -0.82 °C; in assay [6], 0.07 °C. For the same molecule, the ΔTm in assay [7] is -2.65 °C; in assay [8], -2.32 °C.
As for `N#Cc1nc2c(nc1C#N)-c1ccccc1C2=NOCc1ccccc1`, the shift in melting temperature (ΔTm) in assay [1] is 0.19 °C; in assay [2], 1.2 °C; in assay [3], 3.11 °C; in assay [4], -0.93 °C; in assay [5], 0.13 °C; in assay [6], -0.23 °C. Further, the ΔTm in assay [7] was -1.52 °C; in assay [8], 1.99 °C.
Consider `CCOC(=O)c1ccc(-c2ccc(OC(=O)N(C)Cc3cccc(-c4ccncc4)c3)cc2)cc1`, for which the ΔTm was 1.38 °C in assay [1]; -2.49 °C in assay [2]; 0.29 °C in assay [3]; -0.29 °C in assay [4]; -4.12 °C in assay [5]; 0.21 °C in assay [6]. Further, the ΔTm in assay [7] was -1.65 °C; in assay [8], -0.65 °C.
With `COc1cn(-c2ccc(-n3cccn3)cc2F)nc(-c2ccnn2-c2ccccc2)c1=O`, the thermal shift (ΔTm) in assay [1] came out at 0.53 °C; in assay [2], 0.2 °C; in assay [3] it was 1.24 °C; in assay [4], 0.13 °C; in assay [5], 0.96 °C; in assay [6], 0.22 °C. The ΔTm in assay [7] was -1.86 °C; in assay [8] it was -0.41 °C.
For the molecule `C#CCNC(=O)[C@H](CO)NC(=O)[C@H](CCCCN(CC)CC)NC(=O)[C@H](NC(=O)[C@@H](NC(=O)c1ccc(Oc2ccccc2)cc1)C1CCCC1)[C@@H](C)CC` ({Benzoyl(4-OPh)}-[Gly(cPent)][d(aIle)][Lys(Et2)]S-{NH(propargyl)}), the ΔTm is 0.66 °C in assay [1]; -3.19 °C in assay [2]; -0.21 °C in assay [3]; 0.55 °C in assay [4]; -0.46 °C in assay [5]; 0.25 °C in assay [6]. The ΔTm in assay [7] was 0.59 °C; in assay [8], -3.76 °C.
As for `O=C(N1CCCC[C@@H]1Cc1ccccc1)n1cc(-c2ccc(-c3ccccc3)cc2)nn1`, the thermal shift (ΔTm) was 0.24 °C in assay [1]; -2.3 °C in assay [2]; 0.21 °C in assay [3]; -1.21 °C in assay [4]; -0.59 °C in assay [5]; -0.45 °C in assay [6]. The shift in melting temperature (ΔTm) is -2.78 °C in assay [7] and 2.73 °C in assay [8].
For the molecule `Nc1cccc(CNC(=O)c2ccc(Oc3ccc(OCc4cccc(F)c4)cc3)nc2)c1`, the thermal shift (ΔTm) in assay [1] is 1.07 °C; in assay [2], -0.91 °C; in assay [3], 0.38 °C; in assay [4], -0.56 °C; in assay [5], 1.13 °C; in assay [6], -0.86 °C. The ΔTm was -1.57 °C in assay [7] and 0.24 °C in assay [8].
Consider `COC(=O)C[C@@H]1N=C(c2ccc(Cl)cc2)c2c(sc(C)c2C)-n2c(C)nnc21`, for which the shift in melting temperature (ΔTm) was -0.09 °C in assay [1]; 12.3 °C in assay [2]; -0.41 °C in assay [3]; 0.16 °C in assay [4]; -0.01 °C in assay [5]; -0.21 °C in assay [6]. Besides, the ΔTm in assay [7] was -1.3 °C; in assay [8], -0.91 °C.
Turning to `COc1ccc(N(C(=O)Oc2c(C)cccc2C)c2ccnc(Nc3ccc(N4CCN(C)CC4)cc3)n2)c(OC)c1`, the ΔTm was 9.28 °C in assay [1]; -0.9 °C in assay [2]; 0.75 °C in assay [3]; 0.09 °C in assay [4]; 1.59 °C in assay [5]; 0.08 °C in assay [6]. The ΔTm in assay [7] was 0.66 °C; in assay [8] it was -0.91 °C.
For `C[C@]12O[C@H](C[C@]1(O)CO)n1c3ccccc3c3c4c(c5c6ccccc6n2c5c31)CNC4=O`, the ΔTm in assay [2] was -1.2 °C; in assay [3], 9.18 °C; in assay [4], 2.18 °C; in assay [5], 4.78 °C; in assay [6] it was 0.35 °C; in assay [7], 8.79 °C. Further, the ΔTm in assay [8] is -0.11 °C.
For the molecule `CCS(=O)(=O)N1CCC([C@@H](C)n2c(C)c(C(=O)NCc3c(OC)cc(C)[nH]c3=O)c3ccccc32)CC1`, the ΔTm in assay [1] was 0.06 °C; in assay [2], -2.35 °C; in assay [3] it was 0.2 °C; in assay [4], 0.01 °C; in assay [5], -0.39 °C; in assay [6], -0.34 °C. Further, the ΔTm in assay [7] was -0.26 °C; in assay [8], -1 °C.
Turning to `O=C1C(P(=O)(O)O)CCCN1O` (stereo not drawn), the shift in melting temperature (ΔTm) is 0.38 °C in assay [1]; -1.37 °C in assay [2]; 0.09 °C in assay [3]; -0.23 °C in assay [4]; -1.56 °C in assay [5]; 0.01 °C in assay [6]. The thermal shift (ΔTm) was -2.37 °C in assay [7] and -0.05 °C in assay [8].
As to `COc1cc(C)[nH]c(=O)c1CNC(=O)c1c(C)n([C@H](C)C2CCN(CC(F)(F)F)CC2)c2ccccc12`, the ΔTm in assay [1] is 0.27 °C; in assay [2], -2.03 °C; in assay [3], -0.09 °C; in assay [4], 0.08 °C; in assay [5], -0.64 °C; in assay [6], -0.27 °C. Also, the results for the ΔTm in assay [7] and in assay [8] were 0.25 °C and -1.56 °C, respectively.
Take `C=CCO/N=C1\c2ccccc2-c2nc(C#N)c(C#N)nc21`: the ΔTm in assay [1] is 0.13 °C; in assay [2] it was -2.12 °C; in assay [3], 0.55 °C; in assay [4], -1.63 °C; in assay [5], 0.17 °C; in assay [6] it was -0.02 °C. Besides, the ΔTm in assay [7] was -2.47 °C; in assay [8], 0.9 °C.
